The values that follow come from PubChem BioAssay AID588453 (National Center for Advancing Translational Sciences (NCATS), 2011).

Screen size: about 390,000 compounds; about 4,000 (1%) were called active. About 4% were inconclusive and are not listed. The sample holds actives, similar compounds and a random draw of the others, so the mix is not that of the screen. The call rests on the fitted dose curve; in most records, active means well fitted inhibition curve with a large enough effect; inconclusive means small, poorly fitted or top-dose-only effect; inactive means no such curve, though single readings can be large or run the other way.
On the % scale 0 is the no-effect control and ±100 the full control effect; potency means the concentration at half of the fitted maximal effect.

The target in this assay is Thioredoxin reductase 1, cytoplasmic (Rattus norvegicus) (UniProt O89049). Put plainly: qHTS Assay for Inhibitors of Mammalian Selenoprotein Thioredoxin Reductase 1 (TrxR1): qHTS. Further: nearly all actives have a fitted effect of over 65% in size. Particulars: recombinant rTrxR1, NADPH fluorescence consumption, selenite substrate; series mostly up to 114 µM; activity change, negative = inhibition: at the top concentration. From the text: The selenoprotein thioredoxin reductase (TrxR; EC 1.8.1.9) is a FAD containing homodimeric pyridine nucleotide-disulfide oxidoreductase with many cellular roles. Together with NADPH and its prime substrate thioredoxin (Trx), the enzyme forms the core of the Trx system. The mammalian Trx system exerts a wide spectrum of functions including redox regulation, antioxidant defense, regulation of transcription factors as well as support of cell growth and replication. Many of these functions involve the reduction of Trx, which may subsequently reduce a number of different substrates including ribonucleotide reductase, peroxiredoxins or NFkB. Mammalian TrxR itself also has a broad substrate specificity, reducing both protein and non-protein substrates, including low molecular weight compounds such as dehydroascorbate, lipoic acid, ubiquinone, and juglone. In addition, several drugs in clinical use for anticancer treatment are indeed known to target TrxR1.
Thioredoxin reductase 1, cytoplasmic (Rattus norvegicus), sequence (O89049 whole entry, looked up): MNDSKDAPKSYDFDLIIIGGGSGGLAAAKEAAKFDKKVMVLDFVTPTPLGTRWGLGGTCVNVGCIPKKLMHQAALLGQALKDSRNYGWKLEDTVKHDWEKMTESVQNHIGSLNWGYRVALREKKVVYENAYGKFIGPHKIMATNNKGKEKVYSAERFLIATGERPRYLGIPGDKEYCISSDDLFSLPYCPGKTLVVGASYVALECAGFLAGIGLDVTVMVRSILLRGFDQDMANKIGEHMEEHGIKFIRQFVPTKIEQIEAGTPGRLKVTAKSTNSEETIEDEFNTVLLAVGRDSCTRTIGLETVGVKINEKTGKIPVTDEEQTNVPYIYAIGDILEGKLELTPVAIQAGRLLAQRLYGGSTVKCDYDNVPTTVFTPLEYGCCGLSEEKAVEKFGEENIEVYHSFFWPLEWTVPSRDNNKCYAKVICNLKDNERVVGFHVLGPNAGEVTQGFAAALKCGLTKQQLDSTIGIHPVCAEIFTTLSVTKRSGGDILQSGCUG
This BioAssay is a validation of an NADPH fluorescence-based, dual-purpose qHTS rTrxR1 assay designed to find potential inhibitors and substrates of rTrxR1. For this particular BioAssay, actives are potential inhibitors. See related BioAssay for substrate data deposition.
NIH Molecular Libraries Probe Production Network [MLPCN]
NIH Chemical Genomics Center [NCGC]
Assay Provider: Elias Arner, Karolinska Institute
Assay protocol: 2 uL of reagents (buffer in column 4 as negative control and 90 nM rTrxR1 in columns 1-3 and 5-48) were dispensed into Greiner black solid-bottom 1,536-well assay plates, followed by 1 uL of NADPH (400 uM final concentration) to each well. The plates were centrifuged at 1000 rpm for 15 seconds and subsequently incubated for 5 min at room temperature (~22 deg C) to allow for rTrxR1 reduction. Compounds (23 nL) were then transferred via Kalypsys pin tool equipped with 1536-pin array (10 nL slotted pins, V&P Scientific, San Diego, CA). In addition, a duplicate 2-fold serial dilution of the control compounds auranofin, a known gold-based TrxR1 inhibitor, and juglone (5-hydroxy-1,4-naphthoquinone), a natural TrxR1 substrate, were pin-transferred to columns 2 and 3, respectively. After incubation for 15 min at room temperature (~22 deg C), 1 uL of selenite (400 uM final concentration) were dispensed to each well. The plate was immediately transferred to a ViewLux high-throughput CCD imager (PerkinElmer), wherein kinetic measurements of NADPH fluorescence (Ex 340 nm, Em 450 nm) were acquired (8 minute kinetic read, see Table 1). Read 1 was utilized to assess the capacity of a compound to serve as an rTrxR1 substrate, i.e. a decrease in NADPH fluorescence compared to the no-compound background is an indication of a substrate behavior for that particular compound. For inhibitory activity of a compound, delta values, computed as the difference in fluorescence intensity between the first and last reads of an 8-minute time kinetic window, were used. All reagents were diluted in an assay buffer consisting of 50 mM Tris-HCl, pH 7.5, 2 mM EDTA, and 0.01% Tween-20.
Throughout the screen, reagent bottle and all liquid lines were made light-tight to minimize reagent degradation. All screening operations were performed on a fully integrated robotic system (Kalypsys, San Diego, CA) containing one RX-130 and two RX-90 anthropomorphic robotic arms (Staubli, Duncan, SC). Library plates were screened starting from the lowest and proceeding to the highest concentration, and a 'double-pinning' step of the highest concentration was required to access higher concentrations of compounds. Vehicle-only plates, with DMSO being pin-transferred to the columns 5-48, were inserted uniformly at the beginning and the end of each library in order to monitor and record any shifts in the background, which can be affected by reagent dispensers or loss in enzyme activity over time. […]
For `Cc1ccc(-n2ncc3c(N4CCC(C(N)=O)CC4)ncnc32)cc1`, the “activity change, negative = inhibition” value is 10.5% [at 57.1 µM] (inactive). Regarding `Cc1ccc2nc(COc3cccc(NC(=O)c4ccccc4Cl)c3)cc(=O)n2c1`, the “activity change, negative = inhibition” value is 8.09% [at 57.1 µM] (inactive). Still for that read-out and setting: next, `O=S(=O)(c1ccccc1)c1nc(-c2ccc(Cl)cc2Cl)oc1N1CCCCC1`: 28.6% [at 57.1 µM] (inactive); `COc1ccc(CNC(=O)Cn2nnc(-c3ccc(S(C)(=O)=O)cc3)n2)cc1`: 15.6% (inactive); `Oc1ccc(Br)cc1C1C=C(c2ccc3c(c2)OCO3)NC(c2ccc(Cl)cc2)N1` (stereo not given): -18.3% (inactive). For `Cc1ccc2oc(=O)c3cnn(CC(=O)NCc4ccccc4Cl)c3c2c1`, the “activity change, negative = inhibition” value is 23.3% (inactive). For the molecule `Cc1ccc(SCC(CC(C)C)N2CCN(CCc3ccccc3)CCC2=O)cc1` (stereo not given), the “activity change, negative = inhibition” value was -13.2% (inactive).

With `Cc1ccc(NC(=O)CN2C(=O)C(c3ccc(F)cc3)=NC23CCCCCC3)c(C)c1`, the “activity change, negative = inhibition” value was 11.7% (inactive).

`Cc1cccc(NC(=O)CN2CCCN(S(=O)(=O)c3ccc(Br)s3)CC2)c1`: the Potency is 12.6 µM (active).

Regarding `CCCCOC(=O)CNc1nnc(SCC(=O)OCC)[nH]c1=O`, the Potency is 11.2 µM (active).

With `CCOC(=O)c1cnc2sccn2c1=O`, the “activity change, negative = inhibition” value was 22.6% (inactive). As to `Cc1ccc(-c2nc(=N)sn2Cc2ccccc2)cc1`, the “activity change, negative = inhibition” value is -19.2% (inactive).

`C[C@@H](NC(=O)OC(C)(C)C)c1nnc(S(=O)(=O)Cc2ccccc2)o1`: the Potency is 0.316 µM (active). With `CC(C)S(=O)(=O)c1oc(-c2ccc(F)cc2)nc1S(=O)(=O)c1ccc(F)cc1`, the Potency is 1 µM (active).

`NNc1cccc(C=Cc2ccccc2)cc1=O`: the Potency is 17.8 µM (active).

As for `COC(=O)C1=C(C)N(C(C)c2ccccc2)C(=O)/C1=C\c1ccco1` (stereo not given), the Potency is 28.2 µM (active). `Cc1nnc(SCCCCSc2nnc(C)c(=O)[nH]2)[nH]c1=O`: the “activity change, negative = inhibition” value was 12.5% [at 11.4 µM] (inactive). As for `CCCc1nc2c([nH]1)C(c1cccnc1)C(C#N)=C(N)O2` (stereo not given), the “activity change, negative = inhibition” value is -0.372% (inactive).

With `Cc1ccc(S(=O)(=O)c2nnn3c2nc(N2CCN(c4ccccc4F)CC2)c2cc(Cl)ccc23)cc1C`, the “activity change, negative = inhibition” value is 20.5% (inactive). With `CCOc1ccc(OCC)c(Nc2nc3ccccc3n3nnnc23)c1`, the “activity change, negative = inhibition” value is -13.6% (inactive). `COc1ccc(N=C2C=CC(=O)O2)cc1`: the Potency is 10 µM (active). Turning to `Cc1cc(C)c(NC(=O)CN2C(=O)c3cccnc3Oc3ccc(Cl)cc32)c(C)c1`, the “activity change, negative = inhibition” value is 12% (inactive).

Turning to `O=C(NC(=S)Nc1ncccn1)c1ccccc1Br`, the “activity change, negative = inhibition” value is 21.2% (inactive).

`CC(C)C[C@H](NC(=O)[C@H](O)[C@H](N)Cc1ccccc1)C(=O)O`: the “activity change, negative = inhibition” value was 18.1% [at 57.1 µM] (inactive). Regarding `O=C(Nc1ccc2nc(SCCOc3ccccc3)sc2c1)c1ccco1`, the “activity change, negative = inhibition” value is -12.7% (inactive). For `CC(C)(C)OC(=O)N1CCC(c2c(C(=O)Nc3ccc4c(c3)OCO4)cnn2-c2ccccc2)CC1`, the “activity change, negative = inhibition” value is 8.02% [at 57.1 µM] (inactive). On to `CCOC(=O)c1ccc(NC(=O)c2nc(SCc3ccc(F)cc3)ncc2Cl)cc1`, for which the “activity change, negative = inhibition” value was 18.3% (inactive).

In the case of `Cc1ccc(C)c(NC(=O)Cn2ccn(-c3ccc(F)cc3)c(=O)c2=O)c1`, the “activity change, negative = inhibition” value was 7.31% (inactive). Same read-out and setting: to `O=C(COC(=O)c1ccccc1OCCOc1ccccc1)Nc1cccc(Br)c1` belongs 9.98% (inactive).

With `CC(=O)c1ccc[n+](C(C)CCC(C)[n+]2cccc(C(C)=O)c2)c1` (stereo not given), the “activity change, negative = inhibition” value was 9.71% (inactive). Regarding `CN(C)/C=C1/Nc2ccccc2C1=O`, the Potency was 35.5 µM (active). For the molecule `COc1ccc(C2C(=O)N(C3CCCCCC3)CC(=O)N2CCc2ccc(Cl)cc2)cc1OC` (stereo not given), the “activity change, negative = inhibition” value is 23.7% [at 57.1 µM] (inactive). Regarding `COc1ccc(Cl)cc1C(=O)NNC(=S)NC(=O)/C=C/c1ccco1`, the “activity change, negative = inhibition” value is 7.92% (inactive). With `O=C(Nc1cccc(Cl)c1)c1csnn1`, the “activity change, negative = inhibition” value was 12% (inactive).

As for `CCOc1ccc(-c2cc3c(=O)n(CC(=O)NCc4ccc(OC)cc4)ccn3n2)cc1`, the “activity change, negative = inhibition” value was 22.5% [at 57.1 µM] (inactive). As for `CN(C)c1ccc(/C=c2\[nH]c(=O)/c(=C/c3ccc(N(C)C)cc3)[nH]c2=O)cc1`, the “activity change, negative = inhibition” value was 9.58% (inactive). In the case of `Nc1nc(N)c(N=O)c(N)n1`, the “activity change, negative = inhibition” value was -5.22% (inactive). In the case of `NC(=O)Nc1ccc(/C=C/c2ccnc3ccccc23)cc1`, the “activity change, negative = inhibition” value was 8.21% (inactive). Consider `O=C(Nc1ccc2nc(SCCOc3ccccc3Cl)sc2c1)c1ccco1`, for which the “activity change, negative = inhibition” value was -8.93% (inactive).

With `CCCc1[nH]nc2c1C(c1ccc(Br)s1)C(C#N)=C(N)O2` (stereo not given), the Potency is 44.7 µM (active). The same measure, in the same setting: next, `CCOC(=O)Cc1ccc(NC(=O)Nc2c[nH]c(=O)[nH]c2=O)cc1`: “inactive”.

Consider `O=C(NCCCc1ccccc1)c1ccc2c(c1)sc1nc(-c3ccc(F)cc3)cn12`, for which the “activity change, negative = inhibition” value was 3.74% (inactive). Take `CCCS(=O)(=O)C(=C1Nc2ccccc2N1)S(=O)(=O)CCC`: the “activity change, negative = inhibition” value was -18.4% (inactive). Regarding `O=C1c2ccccc2C(=O)N1CCC(O)C[N+](=O)[O-]` (stereo not given), the Potency was 70.8 µM (active). Regarding `O=C1CCC[C@@H]2C[C@@]3(C[C@@H]4CCN1[C@H]24)Nc1ccccc1NC3=NCc1ccccc1`, the “activity change, negative = inhibition” value is 11.3% (inactive). For `CCOc1ccccc1CNC(=O)c1cnc2c(-c3ccc(OCC)c(OCC)c3)c(C)nn2c1C`, the “activity change, negative = inhibition” value is 19.7% [at 57.1 µM] (inactive).

Take `COc1ccc(CN2CCC(n3nccc3NC(=O)CCCc3ccccc3)CC2)cc1C`: the “activity change, negative = inhibition” value is -5.11% (inactive). Regarding `Nc1ccc(/C=C/c2ccnc3ccccc23)c([N+](=O)[O-])c1`, the “activity change, negative = inhibition” value was 2.67% (inactive). Take `CC1CCN(C(=O)Cn2c(=O)n(-c3ccc(Cl)cc3)c(=O)c3c4c(sc32)CCC4)CC1`: the “activity change, negative = inhibition” value is 21% (inactive). In the case of `CN(C)c1ccc(/C=C/c2c3ccccc3nc3ccccc23)cc1`, the “activity change, negative = inhibition” value is 7.73% (inactive).
